Measured values reported in PubChem BioAssay AID1159580 (chemical genetic matrix, 2015).
Values joined by “and” are separate entries in the source; they are usually repeats but may differ in a detail not shown here. Identical values can stand only once. In all, about 5,500 compounds went through this assay and about 2,000 (36%) were called active. Another 18% or so got no clear call; they are omitted. No stated cut-off is given here; in the data, active means normalized growth mostly below about 0.91 (no sharp cut-off); inconclusive means no clear call, values can overlap the other calls; inactive means mostly above about 0.92. The list shows a part of the results.

Assay: chemical genetic growth profiling, strain panel (AID 1159580);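 further: tested at 20 µM; growth read once vehicle control cultures reached saturation at 30 °C; 1 = growth at the plate median or of vehicle wells; lower values mean less growth of the strain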
Settings: S. cerevisiae deletion strains, growth OD

Measured: normalized growth

Nc1ncnc2c1ncn2[C@@H]1O[C@H](CO)[C@@H](O)[C@H]1O
inactive: locus YAL021C, strain ccr4, hits give low values 0.97 | locus YAL026C, strain drs2, hits give low values 0.989 | locus YAL030W, strain snc1, hits give low values 0.995 | locus YBL061C, strain skt5, hits give low values 0.98 | locus YBR009C, strain hhf1, hits give low values 0.987 | locus YBR021W, strain FUR4, hits give low values 1.13 | locus YBR023C, strain chs3, hits give low values 0.972 | locus YBR171W, strain sec66, hits give low values 0.968 | locus YBR229C, strain ROT2, hits give low values 0.951 | locus YBR231C, strain swc5, hits give low values 1 | locus YBR279W, strain paf1, hits give low values 0.991 | locus YCL011C, strain gbp2, hits give low values 0.975 | locus YCL016C, strain dcc1, hits give low values 0.953 | locus YCL029C, strain bik1, hits give low values 0.972 | locus YCL061C, strain MRC1, hits give low values 0.966 | locus YCL069W, strain vba3, hits give low values 0.985 | locus YCR088W, strain abp1, hits give low values 0.994 | locus YDL005C, strain med2, hits give low values 0.992 | locus YDL035C, strain GPR1, hits give low values 0.987 | locus YDL040C, strain nat1, hits give low values 0.99 | locus YDL074C, strain BRE1, hits give low values 1.02 | locus YDL101C, strain DUN1, hits give low values 0.97 | locus YDL134C, strain PPH21, hits give low values 0.983 | locus YDL185W, strain tfp1, hits give low values 0.955 | locus YDL192W, strain arf1, hits give low values 0.982 | locus YDR001C, strain nth1, hits give low values 0.986 | locus YDR069C, strain doa4, hits give low values 1.02 | locus YDR101C, strain arx1, hits give low values 1.03 | locus YDR137W, strain rgp1, hits give low values 0.96 | locus YDR159W, strain sac3, hits give low values 0.994 | locus YDR162C, strain NBP2, hits give low values 0.948 | locus YDR195W, strain ref2 1.01 | locus YDR297W, strain sur2, hits give low values 0.985 | locus YDR318W, strain mcm21, hits give low values 0.973 | locus YDR334W, strain swr1, hits give low values 0.986 | locus YDR335W, strain msn5, hits give low values 0.987 | locus YDR388W, hits give low values 0.948 | locus YDR392W, strain spt3, hits give low values 0.904 | locus YDR502C, strain sam2, hits give low values 0.997 | locus YEL003W, strain gim4, hits give low values 0.994 | locus YEL037C, strain rad23, hits give low values 0.99 | locus YEL061C, strain CIN8 (second series), hits give low values 0.987 | locus YEL061C, strain CIN8, hits give low values 0.986 | locus YER015W, strain faa2, hits give low values 0.986 | locus YER016W, strain bim1, hits give low values 0.997 | locus YER110C, hits give low values 0.975 | locus YER111C, strain swi4, hits give low values 0.977 | locus YER155C, strain BEM2 (second series), hits give low values 1.01 | locus YER155C, strain BEM2, hits give low values 0.974 | locus YER167W, strain BCK2, hits give low values 0.988 | locus YFR010W, strain ubp6, hits give low values 0.99 | locus YGL078C, strain dbp3, hits give low values 0.986 | locus YGL086W, strain mad1, hits give low values 1.03 | locus YGL167C, strain pmr1, hits give low values 0.981 | locus YGL173C, strain kem1, hits give low values 0.98 | locus YGL227W, strain vid30, hits give low values 0.987 | locus YGL240W, strain doc1, hits give low values 0.989 | locus YGL248W, strain PDE1, hits give low values 0.979 | locus YGL253W, strain hxk2, hits give low values 0.988 | locus YGR135W, strain pre9, hits give low values 0.975 | locus YGR229C, strain SMI1, hits give low values 1 | locus YGR252W, strain gcn5, hits give low values 0.959 | locus YHR013C, strain ard1, hits give low values 0.955 | locus YHR027C, strain rpn1, hits give low values 0.981 | locus YHR030C, strain SLT2, hits give low values 0.994 and 1.01 | locus YHR079C, strain IRE1 (second series), hits give low values 0.982 | locus YHR079C, strain IRE1, hits give low values 1.03 | locus YHR094C, strain hxt1, hits give low values 0.97 | locus YHR129C, strain ARP1, hits give low values 0.995 | locus YHR142W, strain chs7, hits give low values 0.939 | locus YHR200W, strain rpn10, hits give low values 0.986 | locus YIL066C, strain RNR3, hits give low values 0.978 | locus YIL073C, strain SPO22, hits give low values 0.947 | locus YIL125W, strain kgd1, hits give low values 0.98 | locus YIR030C, strain dcg1, hits give low values 0.976 | locus YJL092W, strain hpr5, hits give low values 0.984 | locus YJL095W, strain BCK1 (second series), hits give low values 0.987 | locus YJL095W, strain BCK1, hits give low values 0.983 and 1.02 | locus YJL115W, strain asf1, hits give low values 0.987 | locus YJL129C, strain trk1, hits give low values 0.972 | locus YJL134W, strain LCB3, hits give low values 0.985 | locus YJL154C, strain vps35, hits give low values 0.999 | locus YJL164C, strain tpk1, hits give low values 0.981 | locus YJL166W, strain qcr8, hits give low values 0.969 | locus YJL168C, strain set2, hits give low values 0.99 | locus YJL187C, strain SWE1 (second series), hits give low values 0.968 | locus YJL187C, strain SWE1, hits give low values 0.992 | locus YJR043C, strain POL32, hits give low values 0.992
